Screening results (PubChem BioAssay)
Shown are actives, neighbours in structure and some others; about 2.4% of the full set was active somewhere.
PREPL inhibitor: inhibits the human prolyl oligopeptidase-like enzyme; Q4J6C6; recombinant PREPL, fluorescence polarization activity-based probe; inhibition, % at 5.96 µM; hit rate 0.68% among 320,000; in the data active means inhibition above about 43%;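 further: 0% = enzyme with DMSO and 100% = wells lacking enzyme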
NadD inh: inhibitors of Staphylococcus aureus NadD; purified NadD enzyme, colorimetric absorbance read-out; inhibition, % at 20 µM; hit rate 0.78% among 360,000; AID 602399; in the data active means inhibition above about 26%
Rpn11 block: blocks the human proteasome subunit Rpn11. hit rate 0.59% among 360,000. human 26S proteasome, Ub4-pepOG fluorescence polarization; 20S core pre-blocked with epoxomicin. inhibition, % at 20 µM. AID 588493. O00487;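 active means inhibition at 20 µM, scaled to each plate's controls, above about 33%, limit read from the data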
Target sequence (O00487 whole entry, looked up): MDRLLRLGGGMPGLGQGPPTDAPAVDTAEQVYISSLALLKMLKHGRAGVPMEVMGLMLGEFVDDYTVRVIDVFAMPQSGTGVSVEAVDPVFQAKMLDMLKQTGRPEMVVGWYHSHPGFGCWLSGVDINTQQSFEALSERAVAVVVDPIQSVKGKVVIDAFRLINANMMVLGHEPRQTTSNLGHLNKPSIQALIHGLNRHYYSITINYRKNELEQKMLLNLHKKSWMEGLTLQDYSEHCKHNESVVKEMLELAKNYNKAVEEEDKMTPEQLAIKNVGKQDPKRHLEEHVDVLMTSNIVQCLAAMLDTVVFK
PP1 counter: counter-screen for PP5 inhibitors: inhibitors of human PP1-alpha | P62136 | purified PP1alpha, OMFP fluorescence | inhibition, % at 6.7 µM | hit rate 0.9% among 320,000;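 active means inhibition above the mean inhibition of all tested compounds plus 3 SD, computed separately for each screening campaign, cut at about 15% in these data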
Target sequence (P62136 whole entry, looked up): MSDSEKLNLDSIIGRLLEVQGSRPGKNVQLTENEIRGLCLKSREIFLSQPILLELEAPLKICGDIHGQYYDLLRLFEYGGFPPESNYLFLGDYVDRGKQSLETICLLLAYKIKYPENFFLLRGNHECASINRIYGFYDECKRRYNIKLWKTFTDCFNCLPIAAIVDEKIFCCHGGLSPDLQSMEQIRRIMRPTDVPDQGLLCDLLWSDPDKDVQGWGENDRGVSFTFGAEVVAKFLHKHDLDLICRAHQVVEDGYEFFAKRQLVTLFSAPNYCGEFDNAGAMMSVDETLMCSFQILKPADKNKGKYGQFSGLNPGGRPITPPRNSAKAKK
PP5 primary: inhibitors of human protein phosphatase 5 (PP5) | inhibition, % at 6.7 µM | hit rate 0.18% among 320,000 | purified PP5c, OMFP substrate fluorescence | P53041 | AID 1987;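 active means inhibition above the campaign's mean inhibition across all tested compounds plus 3 SD, cut at about 9.5% in these data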;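 further: 0% = DMSO only and 100% = 100 µM cantharidin control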
Rpn11 inh conf: Rpn11 inhibition confirmation, single concentration. shares compounds with Rpn11 block. purified human 26S proteasome, Ub4-pepOG fluorescence polarization; proteasome pretreated with epoxomicin. inhibition, % at 20 µM. hit rate 29% among 1,900
MMP-2 counter: blocks human MMP-2, flagging nonselective RPN11 hits. AID 602330. inhibition, % at 20 µM. recombinant MMP-2, FRET peptide cleavage fluorescence. shares compounds with Rpn11 block. hit rate 4% among 1,900;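 further: human MMP-2 activated beforehand with APMA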
Thrombin inh: counter-screen for RPN11 inhibitors: inhibition of bovine thrombin | shares compounds with Rpn11 block | bovine thrombin cleavage of Ub4-pepOG, fluorescence polarization | hit rate 13% among 1,900 | inhibition, % at 20 µM;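 active means mean inhibition at least 40% at 20 µM, or signal 3 deviations below plate average, so some actives read negative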;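 further: plate controls were thrombin with DMSO for no effect and buffer wells lacking thrombin for full effect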
* hit, by the source's call; x = no result shown. Unless noted, no stated cut-off is given here; in the data, active means inhibition above about 40%; inactive means the rest.

SMILES | PREPL inhibitor | NadD inh | Rpn11 block | PP1 counter | PP5 primary | Rpn11 inh conf | MMP-2 counter | Thrombin inh
Cc1cccc(C)c1NC(=O)C1CCCN1C(=O)NCc1ccccc1 (stereo not drawn) | -3 | -3 | 5 | -5 | -1 | x | x | x
C=CCN(c1cccc(C(F)(F)F)c1)S(=O)(=O)c1cccc(C(=O)OCC(=O)Nc2ccccc2)c1 | -5 | -8 | -2 | 5 | 5 | x | x | x
CC(=O)OCC1OC(n2c(-c3ccc(Cl)cc3)ccc(C#N)c2=S)C(OC(C)=O)C(OC(C)=O)C1OC(C)=O (stereo not drawn) | x | 4 | 44* | x | x | 17 | -38 | 8
Cc1cc(C)n(CC(O)Cn2c3ccc(Br)cc3c3cc(Br)ccc32)c(=O)n1 (stereo not drawn) | -12 | 15 | 18 | 3 | 3 | x | x | x
COc1ccccc1NC(=S)N(CCCN1CCOCC1)Cc1cccs1 | 0 | -8 | 3 | 1 | -1 | x | x | x
O=C(C[n+]1ccc(C(=O)N/N=C/c2ccc(O)cc2)cc1)c1ccccc1 | 38 | 1 | 104* | 6 | 3 | 0 | 13 | -14
Cc1cc(C(F)(F)F)nc(SCCN2CCOCC2)c1C#N | 7 | -7 | 44* | 1 | -1 | 50* | -13 | 29
COc1cc(/C=C/C(=O)N2CC(C)OC(C)C2)cc(OC)c1OC (stereo not drawn) | -13 | 0 | -5 | 2 | 4 | x | x | x
Cn1c(N)c(C(=O)COC(=O)c2ccccc2C(=O)c2ccc(Cl)c([N+](=O)[O-])c2)c(=O)n(C)c1=O | 8 | 10 | 1 | x | x | x | x | x
Cc1ccc(S(=O)(=O)c2c(N)n(NC(=O)c3ccco3)c3nc4ccccc4nc23)cc1 | 2 | 14 | 39* | -3 | 1 | 5 | -45 | -3
COc1ccc2c(c1)CCC1C2=NN(/C(C)=C/C(C)=O)C1c1cccc(F)c1 (stereo not drawn) | 0 | 0 | 80* | 1 | 1 | 23 | 8 | 17
O=C(NC(=S)Nc1ccc2oc(=O)ccc2c1)c1cc2ccccc2o1 | -8 | -9 | 42* | -7 | -1 | 1 | 24 | 3
CSc1ccc(CN2CCC(C)(Oc3ccc(C(C)=O)cc3)C2)cc1 (stereo not drawn) | x | 1 | 4 | x | x | x | x | x
COc1ccc(O)c(C(=O)c2cnn(C(=O)c3ccc(C)cc3)c2)c1 | 9 | 10 | 96* | -1 | 1 | -3 | -34 | -11
COc1ccc(NC(=O)CCn2c(=S)[nH]c3ccccc3c2=O)cc1Cl | x | 7 | 129* | x | x | 63* | 34 | -12
Clc1ccc(OCc2nn3c(-c4ccco4)nnc3s2)c(Cl)c1 | 10 | 8 | 90* | 0 | 0 | 27 | 6 | 7
COCCCn1c(=O)/c(=C\c2cccc(OC)c2OC)s/c1=C(/C#N)C(=O)Nc1ccc(C(=O)O)cc1 | 3 | 22 | 102* | 14 | 2 | 46* | 2 | 86*
COc1ccc(CC(=O)Nc2ccc(-c3noc(-c4ccc(Cl)cc4)n3)cc2)cc1 | 0 | 8 | 98* | 0 | 2 | -1 | -29 | -16
Nc1ccc2nc(-c3cc(Cl)c(N)c(Cl)c3)[nH]c2c1 | 40 | 15 | 3 | 1 | 2 | x | x | x
FC(F)(F)Oc1ccccc1C(c1nnnn1-c1ccc2c(c1)OCCO2)N1CCN(C/C=C/c2ccccc2)CC1 (stereo not drawn) | x | 3 | 5 | x | x | x | x | x
Cc1ccc(NC(=O)/C(C#N)=C/c2ccc(C)s2)c(C)c1 | -1 | -2 | x | -3 | 0 | x | x | x
CCC1=[N+](CC(=O)c2ccc(C)cc2)CCn2cccc21 | 9 | -1 | 75* | 12 | -1 | 3 | 18 | -6
CCC(=O)N(Cc1ccco1)c1nc(C(=O)Nc2ccc(Cl)cc2)c(C)s1 | -3 | 7 | 44* | 2 | 3 | 9 | 26 | 2
Cn1c(N/N=C/c2ccccc2)nc2sc3c(c2c1=O)CCC3 | 31 | 4 | 53* | 1 | 5 | -8 | 7 | -7
O=[N+]([O-])c1ccc(/C=N/N=C/c2ccc([N+](=O)[O-])o2)o1 | x | -4 | -21 | x | x | x | x | x
SMILES | PREPL inhibitor | NadD inh | Rpn11 block | PP1 counter | PP5 primary | Rpn11 inh conf | MMP-2 counter | Thrombin inh
C=CCN=C1S/C(=C\c2ccc(N(C)C)cc2)C(=O)N1CC=C | 13 | -1 | 92* | -6 | 2 | 19 | -11 | 21
CCCC(C)(C)C(=O)N1CCC1(C)C(=O)NS(=O)(=O)c1ccc(Br)cc1 (stereo not drawn) | x | 6 | 4 | x | x | x | x | x
CCCN1CCC(=O)NC1=S | x | 5 | 2 | x | x | x | x | x
CN1C(=O)/C(=C\C=C2/CCCN2C)N(C)C1=S | 5 | 12 | 77* | -1 | 2 | 74* | -94 | 60*
Cc1ccccc1NC(=S)NCc1cccs1 | 2 | -2 | 162* | 0 | 1 | 0 | -16 | -4
Cc1ccc(CC(CC(=O)O)C(=O)Nc2ccc(Cl)cc2)cc1 (stereo not drawn) | -6 | -1 | 0 | 3 | 1 | x | x | x
CC(/C=C/c1ccc(N(C)C)cc1)=N/N=C1/NC(=O)CC(C(=O)Nc2ccc(Cl)cc2)S1 (stereo not drawn) | 17 | 47* | 65* | 1 | 3 | 89* | 23 | 87*
COc1ccc(Cn2nnnc2C(c2cccs2)N2CCN(c3ccc([N+](=O)[O-])cc3)CC2)cc1 (stereo not drawn) | -47 | 10 | 89* | 9 | 2 | -13 | -27 | 4
COc1cccc(/C=N/Nc2nc3ccccc3[nH]2)c1O | 31 | -2 | 10 | 14 | 1 | x | x | x
COc1ccc(-c2noc(=O)n2Cc2ccccc2Cl)cc1 | -7 | -3 | 4 | -2 | 0 | x | x | x
Nc1nc(-c2ccccc2)c(-c2ccccc2)n1N | 14 | 2 | 56* | -4 | -2 | 13 | -31 | 14
CCOC(=O)N1CCN(C(=O)COC(=O)C2CCN(S(=O)(=O)c3ccc(C)c(C)c3)CC2)CC1 | 4 | -1 | -4 | -1 | -2 | x | x | x
N=c1c(C(=O)NC2CCCCC2)cc2c(=O)n3ccccc3nc2n1Cc1ccc(F)cc1 | 3 | 13 | 51* | -6 | -1 | 18 | -28 | -91
Cc1ccc(CN2C(=O)CCC2(C)c2nnnn2-c2ccc3c(c2)OCCO3)cc1 (stereo not drawn) | x | -2 | x | x | x | x | x | x
N#Cc1ccc(CSc2nnc(NC(=O)CCc3nc4ccccc4c(=O)[nH]3)s2)cc1 | -6 | 12 | 17 | -6 | -1 | x | x | x
COC(=O)[C@]12CCCCC=C1N(Cc1cccc3ccccc13)C(=O)[C@H](CC(=O)N1CCSCC1)C2 | x | 3 | x | x | x | x | x | x
COc1cc(/C=C2\SC(=S)N(CC(=O)Nc3ccccn3)C2=O)cc(OC)c1OC | 4 | 28 | 60* | 3 | -1 | 38 | -5 | 25
COC(=O)c1cc2c(ccn2-c2ccc(F)cc2)n1CC(=O)N1CCN(C(=O)c2ccco2)CC1 | 6 | -2 | -4 | -1 | 2 | x | x | x
COc1ccc(-n2c(C)cc(/C=C3\C(=N)N4N=C(CC(=O)N5CCOCC5)SC4=NC3=O)c2C)c(OC)c1 | 6 | 26 | 43* | 5 | 1 | 17 | 13 | 4
